Data: PubChem BioAssay (NCATS)
Records with an inconclusive call do not appear. The source made the active and inactive calls. Unless noted, the call rests on the fitted dose curve; in most records, active means well fitted inhibition curve with a large enough effect; inconclusive means small, poorly fitted or top-dose-only effect; inactive means flat fitted curve, though single readings scatter.

Columns and labels:
[1] = Primary qHTS for inhibitors of nuclear receptor binding SET domain protein 2 (NSD2) in an isogenic RCH-ACV NSD2 p.E1099K mutant (9B) (AID 1645876); further: nearly all actives have a fitted effect of over 70% in size
[2] = qHTS drug screen for cell cycle checkpoint inhibitors in PARPi-resistant BRCA-mutant ovarian cancer cell lines. (AID 1963452; calls by dose curve); conditions: PEO1/OlaR viability, CellTiter-Glo luminescence, 96 h; for Z-AUC: stronger effect = lower value
How it was run: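 PEO1, PEO4 and PEO1/OlaR ovarian cancer cells, 600 per well, exposed 96 h at 37C to a dilution series. Viability read by CellTiter-Glo luminescence, normalized to DMSO and empty wells; activity summarized as Z-AUC.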
Potency means the concentration at half of the fitted maximal effect.

| Structure (SMILES) | Potency [1] | Z-AUC ([2]; PEO1 parental Z-AUC) | Z-AUC ([2]; PEO4 Z-AUC) | Z-AUC [2] | Potency [2] |
| --- | --- | --- | --- | --- | --- |
| COC(=O)[C@]12CCC(C)(C)C[C@H]1[C@H]1C(=O)C=C3[C@@]4(C)C=C(C#N)C(=O)C(C)(C)[C@@H]4CC[C@@]3(C)[C@]1(C)CC2 | 8.33 µM (active) | -0.983 | -1.45 | 0.111 (inactive) |  |
| CC1(C)CC[C@]2(NC(=O)C(C)(F)F)CC[C@]3(C)[C@H](C(=O)C=C4[C@@]5(C)C=C(C#N)C(=O)C(C)(C)[C@@H]5CC[C@]43C)[C@@H]2C1 | 9.34 µM (active) | -1.7 | -2.21 |  | 1.38 µM (active) |
